This is an account of results in PubChem BioAssay (EPA / NIEHS).

More than one record can exist for a structure, and the calls need not agree. Activity calls are given as the source filed them. Rule for the calls: active = hit-call score of the fitted dose curve at least 0.9, where 1 is the maximum; inactive = score below 0.9.

The nature of this test: ATG_NF_kB_CIS: Attagene CIS-FACTORIAL HepG2 Assay for human Nuclear Factor Kappa B (NF-kB) (AID 2282991). To be noted: HepG2 Attagene cis-factorial NF-kB reporter mRNA; actives raise or lower the signal. The protocol:
ATG_CIS is a cell-based, multiplexed-readout assay that uses HepG2, a human liver cell line, with measurements taken at 24 hours after chemical dosing in a 24-well plate.ATG_NF_kB_CIS is one of 52 assay component(s) measured or calculated from the ATG_CIS assay. It is designed to make measurements of mRNA induction, a form of inducible reporter, as detected with fluorescence intensity signals by Reverse transcription polymerase chain reaction (RT-PCR) and Capillary electrophoresis technology.Data from the assay component ATG_NF_kB_CIS was analyzed into 1 assay endpoint. This assay endpoint, ATG_NF_kB_CIS, was analyzed with bidirectional fitting relative to DMSO as the negative control and baseline of activity. Using a type of inducible reporter, measures of mRNA for gain or loss-of-signal activity can be used to understand the reporter gene at the transcription factor-level as they relate to the gene NFKB1. Furthermore, this assay endpoint can be referred to as a primary readout, because this assay has produced multiple assay endpoints where this one serves a reporter gene function. To generalize the intended target to other relatable targets, this assay endpoint is annotated to the dna binding intended target family, where the subfamily is NF-kappa B.
Human liver HepG2 cells are transiently transfected with multiple reporter transcription units (MRTUs) in 6-well plates using FuGene 6 reagent (Roche; 3 ml FuGene/1 mg DNA). The MRTU constructs are regulated by a cis-regulating element (promoter). […] A major difference between the CIS and TRANS system is that in CIS activities of endogenous TFs are measured, whereas the TRANS assay evaluates changes in activities of exogenous, chimeric NR-Gal4 proteins. […] At the end of 24 hour incubation, total RNA was isolated using TriZol reagent (Invitrogen). The isolated RNA is then reverse-transcribed using oligo(dT) primer and Mo-MLV reverse transcriptase (Invitrogen) with DNAse I (Ambion) treatment for 30 min. The one-tenth of the produced cDNA was amplified by PCR using Taq DNA polymerase (Invitrogen) and two reporter sequence-specific primers. The PCR products were fluorescently labeled by primer extension with 6-arboxyfluorescein (6-FAM) 5'-labeled reporter sequence-specific primer (2 min at 95 C, 20 s at 68 C and 10 min at 72 C) and these products were digested with 5U of HpaI (New England Biolabs) for 2h at 37 C. The fragments were purified using Qiaquick PCR columns (Qiagen), analyzed on an ABI 3130xL genetic analyzer (Applied Biosystems) with peak positions identified by using a set of X-rhodamine (ROX)-labeled MapMarker1000 molecular weight standards (BioVentures). The raw capillary electrophoresis data was processed using Attagraph software (Attagene).
Take `O=P(O)(O)OCCC(F)(F)C(F)(F)C(F)(F)C(F)(F)C(F)(F)C(F)(F)F`: the result was inactive. The same measure, in the same setting: in the case of `C=CC/C=C/C/C=C/C/C=C/C` it was “inactive”; in that of `O=C(OCCOCCOCCOC(=O)c1ccccc1)c1ccccc1`, “inactive”. For the compound `C=CC(=O)OCC(F)(F)C(F)(F)C(F)(F)C(F)(F)COC(=O)C=C`, the AC50 (commonly the concentration at which the activity in the assay is half-maximal) is 38.4 µM (active). Consider `OC[C@@H](O)[C@@H](O)[C@H](O)[C@@H](O)CO`, for which the result was inactive.

Consider `CCCCCCCCCCCCCCCC[N+](C)(C)Cc1ccccc1`, for which the compound was classed as inactive.

On to `C=C(C)C(=O)OCC(F)(F)C(F)(F)C(F)(F)F`, for which the outcome was inactive. Still for that read-out and setting: in the case of `OCC(F)(F)C(F)(F)C(F)(F)C(F)(F)C(F)(F)C(F)(F)F` it was “inactive”; in that of `FC(F)(F)C(F)(F)C(F)(F)C(F)(F)C(F)(F)C(F)(F)C(F)(F)Br`, “inactive”.

Regarding `CCCCOCCOCCOC(=O)CCCCC(=O)OCCOCCOCCCC`, the compound was called inactive. As for `C(=C(c1ccccc1)c1ccccc1)c1ccccc1`, the outcome was inactive. `C=C(C)C(=O)OCCC(F)(F)C(F)(F)C(F)(F)C(F)(F)C(F)(C(F)(F)F)C(F)(F)F`: the outcome was inactive. Take `OCCCC(F)(F)C(F)(F)C(F)(F)C(F)(F)C(F)(F)C(F)(F)C(F)(F)F`: the result was inactive and the concentration at half-maximal activity (AC50) is 73.6 µM (active). As to `CCCCOc1ccc(N)cc1`, the outcome was inactive. Regarding `CC/C=C\CCOC(C)=O`, the result was inactive.

As for `FC(F)(F)C(F)(F)C(F)(F)C(F)(F)C(F)(F)C(F)(F)CC1CO1` (stereo not given), the compound was classed as inactive. On to `CCN(Cc1cccc(S(=O)(=O)O)c1)c1ccc(C(=C2C=CC(=[N+](CC)Cc3cccc(S(=O)(=O)O)c3)C=C2)c2ccc(O)cc2S(=O)(=O)[O-])cc1`, for which the result was inactive. As to `O=C(Cl)C(F)(F)C(F)(F)C(F)(F)C(F)(F)C(F)(F)C(F)(F)C(F)(F)C(F)(F)F`, the result was inactive. On the same count and under the same terms, in the case of `FC(F)(F)C(F)(F)C(F)(F)C(F)(F)C(F)(F)C(F)(F)C(F)(F)C(F)(F)F` it was “inactive”.

In the case of `O=C(CC(=O)C(F)(F)C(F)(F)F)C(F)(F)F`, the compound was called inactive and the half-maximal activity concentration (AC50) was 150 µM (active). On to `FC(F)(F)C(F)(F)C(F)(F)C(F)(F)CCI`, for which the call was inactive. Same read-out and setting: with `OCC(F)(F)C(F)(F)C(F)(F)C(F)F` the entry was “inactive”; with `O=S(=O)(O)c1ccc2ccccc2c1`, “inactive”; with `O=C(O)C(F)(F)C(F)(F)C(F)(F)C(F)(F)C(F)(F)C(F)(F)C(F)(F)C(F)(F)Cl`, “inactive”. With `CCCCCCCCC(F)(F)C(F)(F)C(F)(F)C(F)(F)C(F)(F)C(F)(F)F`, the call was inactive. For `CNC(=S)NC`, the result was inactive. On to `CC(C)(C)c1ccc(OC2CCCCC2O)cc1` (stereo not given), for which the result was inactive. Consider `O=C(O)C(F)(F)C(F)(F)OC(F)(F)F`, for which the outcome was inactive. Regarding `N=C(N)C(F)(F)C(F)(F)C(F)(F)C(F)(F)C(F)(F)C(F)(F)C(F)(F)F`, the call was inactive. `Nc1ccc(S(=O)(=O)Nc2nccs2)cc1`: the outcome was inactive. As to `C#C[C@]1(O)CC[C@H]2[C@@H]3CCc4cc(OC)ccc4[C@H]3CC[C@@]21C`, the call was inactive. On to `CC(=O)Nc1ccc(N=Nc2cc(C)ccc2O)cc1`, for which the result was inactive. For the compound `O=C(O)C=C(C(F)(F)F)C(F)(F)F`, the half-maximal activity concentration (AC50) is 68.2 µM (active) and the outcome was inactive. For the compound `COC(=O)CCC(F)(F)C(F)(F)C(F)(F)C(F)(F)F`, the compound was classed as inactive. Still for that read-out and setting: with `O=C(O)C(F)(F)C(F)(F)C(F)F` the entry was “inactive”; with `Oc1ccc(Nc2ccccc2)cc1`, “inactive”; with `CCCCCCOC(=O)c1ccccc1`, “inactive”.
